Reference: PubChem BioAssay (EPA / NIEHS)
Calls of active or inactive are those of the source. How the source made its calls: active means hit-call score of the fitted dose curve at least 0.9, where 1 is the maximum; inactive means score below 0.9.

Tests used:
[1] = read-out: Macrophage colony-stimulating factor (MCSF), CSF1 (gene 1435); test: BSK_hDFCGF_MCSF: BioMAP Diversity Plus: hDFCGF Assay for Macrophage colony-stimulating factor (MCSF) Biomarker Activity (AID 2283060); conditions: primary human foreskin fibroblasts; actives raise or lower the signal
Procedure, shortened: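 M-CSF levels read by ELISA at 24 h post-dosing in human skin fibroblasts. Parallel cultures stained with SRB assessed cytotoxicity at the same time point; response fitted in both directions against the DMSO baseline.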

[2] = BSK_hDFCGF_SRB: Viability Assessment in the BioMAP Diversity Plus: hDFCGF Assay (AID 2283061); conditions: primary human foreskin fibroblasts;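 further: cells exposed to compound for 24 h before the read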
Procedure, shortened: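 Viability was read as total protein: after 10% TCA fixation, wells were stained with 0.1% sulforhodamine B and read at 560 nm. Primary human foreskin fibroblasts were dosed for 24 h, with bidirectional fitting versus DMSO.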

[3] = read-out: TIMP metallopeptidase inhibitor 1 (TIMP1), TIMP1 (gene 7076); test: BSK_hDFCGF_TIMP1: BioMAP Diversity Plus: hDFCGF Assay for TIMP metallopeptidase inhibitor 1 (TIMP1) Biomarker Activity (AID 2283062); conditions: primary human foreskin fibroblasts; actives raise or lower the signal
Procedure, shortened: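 TIMP-1 measured by ELISA 24 h after chemical dosing of primary human skin fibroblasts, with gain or loss fitted relative to DMSO. Parallel SRB staining (560 nm) monitored overt cytotoxicity.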

[4] = read-out: Monokine induced gamma interferon (MIG), CXCL9 (gene 4283); test: BSK_hDFCGF_MIG: BioMAP Diversity Plus: hDFCGF Assay for Monokine induced gamma interferon (MIG) Biomarker Activity (AID 2283063); conditions: primary human foreskin fibroblasts; actives raise or lower the signal
Procedure, shortened: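 Human primary foreskin fibroblasts in the hDFCGF system, exposed to test chemical for 24 h; MIG measured by ELISA. Bidirectional curve fitting against DMSO negative control as activity baseline.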

[5] = read-out: Matrix Metallopeptidase 1 (MMP1), MMP1 (gene 4312); test: BSK_hDFCGF_MMP1: BioMAP Diversity Plus: hDFCGF Assay for Matrix Metallopeptidase 1 (MMP1) Biomarker Activity (AID 2283064); conditions: primary human foreskin fibroblasts; actives raise or lower the signal
Procedure, shortened: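 Primary human foreskin fibroblasts exposed to chemicals for 24 h; MMP1 measured by ELISA. Cytotoxicity tracked by SRB staining in parallel cultures; bidirectional fit relative to DMSO.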

[6] = read-out: Vascular cell adhesion molecule 1 (VCAM1), VCAM1 (gene 7412); test: BSK_hDFCGF_VCAM1: BioMAP Diversity Plus: hDFCGF Assay for Vascular cell adhesion molecule 1 (VCAM1) Biomarker Activity (AID 2283065); conditions: primary human foreskin fibroblasts; actives raise or lower the signal;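 on AC50: VCAM-1 protein level quantified by ELISA after 24 h chemical exposure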
Procedure, shortened: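 ELISA readout of VCAM-1 on human dermal fibroblast primary cultures, 24 h after chemical exposure. Gain or loss of signal fitted in both directions against DMSO baseline.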

[7] = read-out: Plasminogen activator inhibitor-1 (PAI1), SERPINE1 (gene 5054); test: BSK_hDFCGF_PAI1: BioMAP Diversity Plus: hDFCGF Assay for Plasminogen activator inhibitor-1 (PAI1) Biomarker Activity (AID 2283066); conditions: primary human foreskin fibroblasts; actives raise or lower the signal
Procedure, shortened: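 Human foreskin fibroblasts in the hDFCGF system were dosed with compound for 24 h; PAI-1 was quantified by ELISA. Bidirectional curve fitting used DMSO as negative control and baseline.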

[8] = read-out: Intercellular Adhesion Molecule 1 (ICAM1), ICAM1 (gene 3383); test: BSK_KF3CT_ICAM1: BioMAP Diversity Plus: KF3CT Assay for Intercellular Adhesion Molecule 1 (ICAM1) Biomarker Activity (AID 2283067); conditions: primary human keratinocytes with fibroblasts; actives raise or lower the signal
Procedure, shortened: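 Cell-surface ICAM-1 was measured by ELISA 24 h after dosing primary human skin keratinocytes co-cultured with fibroblasts. Parallel SRB staining tracked overt cytotoxicity. Gain or loss of signal was fitted relative to DMSO.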

[9] = read-out: Interferon-gamma inducible Protein 10 (IP10), CXCL10 (gene 3627); test: BSK_KF3CT_IP10: BioMAP Diversity Plus: KF3CT Assay for Interferon-gamma inducible Protein 10 (IP10) Biomarker Activity (AID 2283068); conditions: primary human keratinocytes with fibroblasts; actives raise or lower the signal
Procedure, shortened: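 In a primary skin co-culture of keratinocytes and fibroblasts, IP-10 is quantified by ELISA at 24 h after dosing. SRB staining of parallel wells monitors overt toxicity. Curves are fitted both directions against DMSO.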

[10] = BSK_KF3CT_SRB: Viability Assessment in the BioMAP Diversity Plus: KF3CT Assay (AID 2283069); conditions: primary human keratinocytes with fibroblasts;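 further: total protein by sulforhodamine B staining as a cytotoxicity measure; read 24 h after compound addition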
Procedure, shortened: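 Human keratinocyte and foreskin fibroblast co-culture exposed to chemical for 24 h. Total protein measured in parallel cultures by 0.1% sulforhodamine B staining after 10% TCA fixation, read at 560 nm; bidirectional fit relative to DMSO.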

[11] = read-out: Interleukin-1 alpha (IL1a), IL1A (gene 3552); test: BSK_KF3CT_IL1a: BioMAP Diversity Plus: KF3CT Assay for Interleukin-1 alpha (IL1a) Biomarker Activity (AID 2283070); conditions: primary human keratinocytes with fibroblasts; actives raise or lower the signal
Procedure, shortened: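 Primary human keratinocyte plus foreskin fibroblast co-culture, dosed and measured at 24 h in 96-well plates. IL-1a level quantified by ELISA; bidirectional fit relative to DMSO.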

[12] = read-out: TIMP metallopeptidase inhibitor 2 (TIMP2), TIMP2 (gene 7077); test: BSK_KF3CT_TIMP2: BioMAP Diversity Plus: KF3CT Assay for TIMP metallopeptidase inhibitor 2 (TIMP2) Biomarker Activity (AID 2283071); conditions: primary human keratinocytes with fibroblasts; actives raise or lower the signal
Procedure, shortened: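 Human primary keratinocyte/foreskin fibroblast co-culture dosed with chemical and sampled at 24 h. TIMP-2 levels quantified by ELISA; bidirectional fitting against DMSO negative control as baseline.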

[13] = read-out: Transforming growth factor beta 1 (TGFb1), TGFB1 (gene 7040); test: BSK_KF3CT_TGFb1: BioMAP Diversity Plus: KF3CT Assay for Transforming growth factor beta 1 (TGFb1) Biomarker Activity (AID 2283072); conditions: primary human keratinocytes with fibroblasts; actives raise or lower the signal
Procedure, shortened: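 Human keratinocyte plus foreskin fibroblast primary co-culture, dosed with chemical for 24 h. TGF-b1 quantified by ELISA. Activity fitted bidirectionally against DMSO negative control as baseline.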

[14] = read-out: C-C motif chemokine 2 (Homo sapiens) (UniProt P13500); test: BSK_KF3CT_MCP1: BioMAP Diversity Plus: KF3CT Assay for Monocyte Chemoattractant Protein 1 (MCP1/CCL2) Biomarker Activity (AID 2283073); conditions: primary human keratinocytes with fibroblasts; actives raise or lower the signal
Procedure, shortened: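 ELISA read-out of MCP-1, 24 h post-dose, in primary human skin keratinocytes co-cultured with fibroblasts. Parallel SRB staining monitors cytotoxicity; changes fitted both directions relative to DMSO.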

[15] = read-out: Matrix Metallopeptidase 9 (MMP9), MMP9 (gene 4318); test: BSK_KF3CT_MMP9: BioMAP Diversity Plus: KF3CT Assay for Matrix Metallopeptidase 9 (MMP9) Biomarker Activity (AID 2283074); conditions: primary human keratinocytes with fibroblasts; actives raise or lower the signal;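 on AC50: MMP9 protein level quantified by ELISA in the co-culture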
Procedure, shortened: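 Human keratinocyte and foreskin fibroblast co-culture exposed to chemicals for 24 h; MMP9 biomarker measured by ELISA, bidirectional fitting relative to DMSO; cytotoxicity tracked by SRB total protein staining in parallel cultures.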

[16] = read-out: urokinase plasminogen activator (uPA), PLAU (gene 5328); test: BSK_KF3CT_uPA: BioMAP Diversity Plus: KF3CT Assay for urokinase plasminogen activator (uPA) Biomarker Activity (AID 2283075); conditions: primary human keratinocytes with fibroblasts; actives raise or lower the signal
Procedure, shortened: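 Primary human keratinocyte/foreskin fibroblast co-culture exposed to chemical; uPA measured by ELISA at 24 h. Bidirectional fit versus DMSO, with parallel SRB total-protein staining for cytotoxicity.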

[17] = read-out: CD40, CD40 (gene 958); test: BSK_LPS_CD40: BioMAP Diversity Plus: LPS Assay for CD40 Biomarker Activity (AID 2283076); conditions: primary human HUVEC with PBMC; actives raise or lower the signal
Procedure, shortened: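 In the LPS system of human endothelial cells with peripheral blood mononuclear cells, CD40 levels were read by ELISA 24 h post-treatment. Signal changes in either direction were fitted against the DMSO baseline, with parallel SRB protein staining.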

[18] = read-out: E-selectin (Homo sapiens) (UniProt P16581); test: BSK_LPS_Eselectin: BioMAP Diversity Plus: LPS Assay for Eselectin Biomarker Activity (AID 2283077); conditions: primary human HUVEC with PBMC; actives raise or lower the signal
Procedure, shortened: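 E-selectin ELISA on LPS-stimulated endothelial cell/PBMC co-cultures, read 24 h post-treatment; gains and losses fitted against DMSO. Parallel SRB staining (0.1% SRB after 10% TCA fixation, 560 nm) flags overt cytotoxicity.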

[19] = read-out: Interleukin-8 (IL8), CXCL8 (gene 3576); test: BSK_LPS_IL8: BioMAP Diversity Plus: LPS Assay for Interleukin-8 (IL8) Biomarker Activity (AID 2283078); conditions: primary human HUVEC with PBMC; actives raise or lower the signal
Procedure, shortened: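 ELISA read-out of IL-8 after 24 h chemical treatment of LPS-activated endothelial/PBMC human primary co-cultures. Changes either up or down relative to DMSO; overt cytotoxicity checked by sulforhodamine B staining in parallel wells.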

[20] = BSK_LPS_SRB: Viability Assessment in the BioMAP Diversity Plus: LPS Assay (AID 2283079); conditions: primary human HUVEC with PBMC;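 further: total protein by sulforhodamine B absorbance as a cytotoxicity measure; measured one day after compound addition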
Procedure, shortened: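 SRB viability endpoint: cells fixed with 10% TCA, stained with 0.1% SRB, read at 560 nm, 24 h post-dose. HUVEC/PBMC co-culture; signal change in either direction scored relative to DMSO.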

Sequence of E-selectin (Homo sapiens) (P16581 whole entry, looked up): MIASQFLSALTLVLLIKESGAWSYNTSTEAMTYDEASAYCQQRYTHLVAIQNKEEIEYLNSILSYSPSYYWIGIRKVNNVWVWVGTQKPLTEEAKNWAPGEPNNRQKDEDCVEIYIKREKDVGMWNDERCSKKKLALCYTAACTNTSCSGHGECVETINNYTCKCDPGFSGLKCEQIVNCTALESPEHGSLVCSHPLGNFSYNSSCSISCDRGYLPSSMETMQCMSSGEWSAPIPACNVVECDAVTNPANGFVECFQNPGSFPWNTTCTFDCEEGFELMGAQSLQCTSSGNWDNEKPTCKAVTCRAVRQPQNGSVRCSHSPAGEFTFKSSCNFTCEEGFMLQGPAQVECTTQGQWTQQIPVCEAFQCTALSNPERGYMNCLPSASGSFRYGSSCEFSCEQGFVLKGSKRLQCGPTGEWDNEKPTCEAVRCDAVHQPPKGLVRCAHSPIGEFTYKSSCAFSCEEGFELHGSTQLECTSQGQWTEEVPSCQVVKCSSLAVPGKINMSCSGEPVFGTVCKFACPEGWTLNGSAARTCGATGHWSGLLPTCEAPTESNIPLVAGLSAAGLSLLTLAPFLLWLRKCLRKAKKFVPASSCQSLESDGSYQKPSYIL

COP(=O)(OC)OC(Br)C(Cl)(Cl)Br (stereo not given)
AC50 [1]: 16.4 µM (active)
AC50 [2]: 20 µM (active)
AC50 [3]: 15.7 µM (active)
AC50 [4]: 17.5 µM (active)
AC50 [5]: 32.7 µM (active)
AC50 [6]: 13.4 µM (active)
AC50 [7]: 30.1 µM (active)
AC50 [8]: 31.1 µM (active)
AC50 [9]: 30 µM (active)
AC50 [10]: 26.1 µM (active)
AC50 [11]: 27.1 µM (active)
AC50 [12]: 31.3 µM (active)
AC50 [13]: 32.3 µM (active)
AC50 [14]: 31.1 µM (active)
AC50 [15]: 30.4 µM (active)
AC50 [16]: 36.9 µM (active)
AC50 [17]: 19.4 µM (active)
AC50 [18]: 32.3 µM (active)
AC50 [19]: 30.8 µM (active)
AC50 [20]: 26 µM (active)

Nc1nc(N)nc(NC2CC2)n1
outcome [1]: inactive
outcome [2]: inactive
outcome [3]: inactive
outcome [4]: inactive
outcome [5]: inactive
outcome [6]: inactive
outcome [7]: inactive
outcome [8]: inactive
outcome [9]: inactive
outcome [10]: inactive
outcome [11]: inactive
outcome [12]: inactive
outcome [13]: inactive
outcome [14]: inactive
outcome [15]: inactive
outcome [16]: inactive
outcome [17]: inactive
outcome [18]: inactive
outcome [19]: inactive
outcome [20]: inactive

CCOP(=S)(OCC)Oc1ccc2c(C)c(Cl)c(=O)oc2c1
AC50 [1]: 13.6 µM (active)
outcome [2]: inactive
outcome [3]: inactive
outcome [4]: inactive
AC50 [5]: 5.06 µM (active)
AC50 [6]: 31.3 µM (active)
outcome [7]: inactive
outcome [8]: inactive
outcome [9]: inactive
outcome [10]: inactive
AC50 [11]: 14.4 µM (active)
outcome [12]: inactive
outcome [13]: inactive
outcome [14]: inactive
outcome [15]: inactive
outcome [16]: inactive
outcome [17]: inactive
outcome [18]: inactive
outcome [19]: inactive
outcome [20]: inactive

CCOP(=S)(Oc1cnc(C(C)(C)C)nc1)OC(C)C (stereo not given)
AC50 [1]: 20 µM (active)
AC50 [2]: 37 µM (active)
outcome [3]: inactive
AC50 [4]: 31.6 µM (active)
outcome [5]: inactive
AC50 [6]: 26.8 µM (active)
outcome [7]: inactive
outcome [8]: inactive
AC50 [9]: 18.4 µM (active)
AC50 [10]: 31.4 µM (active)
AC50 [11]: 24.1 µM (active)
AC50 [12]: 38.4 µM (active)
outcome [13]: inactive
outcome [14]: inactive
AC50 [15]: 27.1 µM (active)
outcome [16]: inactive
AC50 [17]: 37.9 µM (active)
AC50 [18]: 30.9 µM (active)
AC50 [19]: 30.5 µM (active)
AC50 [20]: 30.3 µM (active)

CCOP(=O)(OCC)Oc1cc(C)nc(C(C)C)n1
AC50 [1]: 34.3 µM (active)
outcome [2]: inactive
AC50 [3]: 14.9 µM (active)
outcome [4]: inactive
AC50 [5]: 20 µM (active)
outcome [6]: inactive
AC50 [7]: 7.42 µM (active)
outcome [8]: inactive
outcome [9]: inactive
outcome [10]: inactive
outcome [11]: inactive
AC50 [12]: 29.8 µM (active)
outcome [13]: inactive
AC50 [14]: 31.5 µM (active)
AC50 [15]: 30.3 µM (active)
AC50 [16]: 29.3 µM (active)
AC50 [17]: 14.4 µM (active)
outcome [18]: inactive
outcome [19]: inactive
outcome [20]: inactive

CC(COc1ccc(Oc2ccccc2)cc1)Oc1ccccn1 (stereo not given)
outcome [1]: inactive
outcome [2]: inactive
outcome [3]: inactive
outcome [4]: inactive
outcome [5]: inactive
outcome [6]: inactive
outcome [7]: inactive
outcome [8]: inactive
outcome [9]: inactive
outcome [10]: inactive
outcome [11]: inactive
outcome [12]: inactive
outcome [13]: inactive
outcome [14]: inactive
outcome [15]: inactive
outcome [16]: inactive
AC50 [17]: 20 µM (active)
outcome [18]: inactive
outcome [19]: inactive
outcome [20]: inactive
